Data taken from the supplement of paper PMC12350171.
Counter-ions that a name gives are not always drawn.

Columns and labels:
Details in all cases: 20 µM
[1] = tested on: Salmonella enterica typhimurium; assay: growth AUC normalised to DMSO control (fraction of control); higher = less growth inhibition, active = hit call of the paper
Outline: (§1)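 Pathogens passaged twice anaerobically were inoculated at a starting OD578 of 0.01 into pre-reduced mGAM plates with drug at 20 μM and 1% DMSO, sealed with breathable membranes. Haemophilus parainfluenzae medium was supplemented with hemin and NAD. OD578 was read hourly for 24 h, with three biological replicates. Growth-curve AUC was computed by the trapezoidal rule up to the exponential-to-stationary transition and normalised to DMSO controls on the same plate.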

Shigella flexneri = assay: as above
Outline: as §1

Vibrio cholerae = assay: as above
Outline: as §1

[2] = tested on: Yersinia pseudotuberculosis; assay: as above
Outline: as §1

P. vulgatus RND KO = assay: growth AUC normalised to DMSO control (median) (fraction of control); higher = less growth inhibition, active = hit call of the paper
Outline: (§2)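 After two overnight anaerobic passages, strains were inoculated at OD578 0.01 into mGAM in 96-well plates containing approved-drug library compounds at 20 μM and 1% DMSO. Growth was followed by reading OD578 hourly for 24 h within an anaerobic incubator. Area under the curve, taken by the trapezoidal rule up to the start of stationary phase, was normalised to same-plate vehicle wells, and the median of three biological replicates is listed.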

P. vulgatus WT = assay: as above
Outline: as §2

[3] = tested on: S. enterica typhimurium WT; assay: as above
Outline: as §2

[4] = tested on: S. enterica typhimurium tolC KO; assay: as above
Outline: as §2

Measured: growth AUC normalised to DMSO control
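For growth AUC normalised to DMSO control (median) in this document: active when median AUC fell below 0.1.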

C=CC1=C(C(=O)O)N2C(=O)[C@@H](NC(=O)/C(=N\OCC(=O)O)c3csc(N)n3)[C@H]2SC1 [Cefixime]
active: [1] 0.00409 | Shigella flexneri 0.0268 | Vibrio cholerae 0.0803 | [2] 0.0395 | P. vulgatus RND KO 0.0155 | P. vulgatus WT 0.0102 | [3] 0.012 | [4] 0.00361

CCOCCn1c(N2CCCN(C)CC2)nc2ccccc21 [Emedastine difumarate]
inactive: [1] 0.995 | Shigella flexneri 0.997 | Vibrio cholerae 0.992 | [2] 0.996 | P. vulgatus RND KO 1.03 | P. vulgatus WT 1.05 | [3] 1 | [4] 0.989

CC(=O)c1ccc2c(c1)N(CCCN1CCC(CCO)CC1)c1ccccc1S2 [Piperacetazine]
inactive: [1] 0.971 | Shigella flexneri 1.05 | Vibrio cholerae 1.03 | [2] 1.01 | P. vulgatus RND KO 1.01 | P. vulgatus WT 1.02 | [3] 1 | [4] 0.948

CN(C)CCC(c1ccc(Br)cc1)c1ccccn1 (centres undefined) [Brompheniramine maleate]
inactive: [1] 0.99 | Shigella flexneri 1 | Vibrio cholerae 1.02 | [2] 1 | P. vulgatus RND KO 0.994 | P. vulgatus WT 0.995 | [3] 0.977 | [4] 0.856

CN(C)CCOC(c1ccccc1)c1ccccc1 [Diphenhydramine hydrochloride]
inactive: [1] 0.993 | Shigella flexneri 0.976 | Vibrio cholerae 0.976 | [2] 0.969 | P. vulgatus RND KO 1.01 | P. vulgatus WT 1 | [3] 0.981 | [4] 1

O=c1[nH]c(=O)n([C@H]2C[C@H](O)[C@@H](CO)O2)cc1F [Floxuridine]
inactive: [3] 0.815 | [4] 0.791
active: [1] 0.713 | Shigella flexneri 0.729 | Vibrio cholerae 0.695 | [2] 0.44 | P. vulgatus RND KO 0.0504 | P. vulgatus WT 0.0573

CC(=O)O[C@]1(C(C)=O)CC[C@H]2[C@@H]3C=C(Cl)C4=CC(=O)CC[C@]4(C)[C@H]3CC[C@@]21C [Chlormadinone acetate]
inactive: [1] 0.989 | Shigella flexneri 0.993 | Vibrio cholerae 1 | [2] 1 | P. vulgatus RND KO 0.945 | P. vulgatus WT 0.977 | [3] 0.998 | [4] 0.981

CC(C)(C)NC[C@H](O)COc1cccc2c1CCCC2=O [(-) Levobunolol hydrochloride]
inactive: [1] 0.994 | Shigella flexneri 0.936 | Vibrio cholerae 0.973 | [2] 0.989 | P. vulgatus RND KO 0.982 | P. vulgatus WT 0.981 | [3] 0.995 | [4] 0.997

CC(C)(C)NCC(O)c1cc(O)cc(O)c1 (centres undefined) [Terbutaline hemisulfate]
inactive: [1] 1.02 | Shigella flexneri 1.03 | Vibrio cholerae 1.07 | [2] 1 | P. vulgatus RND KO 1.06 | P. vulgatus WT 1.06 | [3] 1.01 | [4] 1.01

COCCOC(=O)C1=C(C)NC(C)=C(C(=O)OC(C)C)C1c1cccc([N+](=O)[O-])c1 (centres undefined) [Nimodipine]
inactive: [1] 0.984 | Shigella flexneri 0.939 | Vibrio cholerae 0.956 | [2] 0.957 | P. vulgatus RND KO 1.02 | P. vulgatus WT 1 | [3] 0.991 | [4] 0.967

O=C(O[C@@H]1C[C@@H]2C[C@H]3C[C@H](C1)N2CC3=O)c1c[nH]c2ccccc12 [Dolasetron mesilate]
inactive: [1] 1.04 | Shigella flexneri 1.01 | Vibrio cholerae 0.999 | [2] 1.01 | P. vulgatus RND KO 1.02 | P. vulgatus WT 1.04 | [3] 1.01 | [4] 0.984

Cc1ccc(C(=O)c2ccc(CC(=O)O)n2C)cc1 [Tolmetin sodium salt dihydrate]
inactive: [1] 0.984 | Shigella flexneri 1.04 | Vibrio cholerae 1.05 | [2] 1.01 | P. vulgatus RND KO 0.983 | P. vulgatus WT 0.985 | [3] 0.999 | [4] 1

CC(C)(Oc1ccc(C2CC2(Cl)Cl)cc1)C(=O)O (centres undefined) [Ciprofibrate]
inactive: [1] 1.01 | Shigella flexneri 0.998 | Vibrio cholerae 0.997 | [2] 0.995 | P. vulgatus RND KO 0.973 | P. vulgatus WT 0.961 | [3] 0.992 | [4] 0.993
